Active and inactive are the calls of the source. How the source made its calls: active means hit-call score of the fitted dose curve at least 0.9, where 1 is the maximum; inactive means score below 0.9.
Experiments:
[1] = ATG_CRE_CIS: Attagene CIS-FACTORIAL HepG2 Assay for human cAMP Responsive Element (CRE) binding protein 3 (AID 2282926); settings: HepG2 CRE cis-reporter, Attagene multiplexed mRNA; actives raise or lower the signal
How it was run: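 We dosed HepG2 cells bearing multiple cis-promoter reporter units for 24 h and measured reporter mRNA by RT-PCR with capillary electrophoresis detection. Bidirectional concentration-response fitting used DMSO as negative control.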

[2] = ATG_CMV_CIS: Attagene CIS-FACTORIAL HepG2 Assay for human CMV (Internal Marker) (AID 2282928); settings: HepG2 CMV promoter reporter, transcription factor profiling; actives raise or lower the signal;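 further: endpoint acts as a background internal control marker rather than a target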
How it was run: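 After transient transfection of HepG2 with reporter transcription units driven by cis-regulatory promoters, cells receive test chemical for 24 h. Labeled reporter amplicons, digested with HpaI, are sized and quantified by capillary electrophoresis against DMSO.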

[3] = ATG_DR4_LXR_CIS: Attagene CIS-FACTORIAL HepG2 Assay for human Liver X Receptor (LXR), DR4 submotif (AID 2282929); settings: HepG2 Attagene DR4 cis-reporter, mRNA transcription; actives raise or lower the signal
How it was run: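 DR4 cis-reporter in HepG2, 24 h exposure. Detection: RT-PCR, 6-FAM labelling, CE fragment analysis. Endpoint fitted bidirectionally, DMSO = baseline.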

[4] = biological target: Aryl hydrocarbon receptor (Homo sapiens) (UniProt P35869); assay: ATG_Ahr_CIS: Attagene CIS-FACTORIAL HepG2 Assay for human Aryl Hydrocarbon Receptor (Ahr) (AID 2282930); settings: HepG2 AhR cis-factorial reporter transcription; actives raise or lower the signal
Aryl hydrocarbon receptor (Homo sapiens), sequence (P35869 whole entry, looked up): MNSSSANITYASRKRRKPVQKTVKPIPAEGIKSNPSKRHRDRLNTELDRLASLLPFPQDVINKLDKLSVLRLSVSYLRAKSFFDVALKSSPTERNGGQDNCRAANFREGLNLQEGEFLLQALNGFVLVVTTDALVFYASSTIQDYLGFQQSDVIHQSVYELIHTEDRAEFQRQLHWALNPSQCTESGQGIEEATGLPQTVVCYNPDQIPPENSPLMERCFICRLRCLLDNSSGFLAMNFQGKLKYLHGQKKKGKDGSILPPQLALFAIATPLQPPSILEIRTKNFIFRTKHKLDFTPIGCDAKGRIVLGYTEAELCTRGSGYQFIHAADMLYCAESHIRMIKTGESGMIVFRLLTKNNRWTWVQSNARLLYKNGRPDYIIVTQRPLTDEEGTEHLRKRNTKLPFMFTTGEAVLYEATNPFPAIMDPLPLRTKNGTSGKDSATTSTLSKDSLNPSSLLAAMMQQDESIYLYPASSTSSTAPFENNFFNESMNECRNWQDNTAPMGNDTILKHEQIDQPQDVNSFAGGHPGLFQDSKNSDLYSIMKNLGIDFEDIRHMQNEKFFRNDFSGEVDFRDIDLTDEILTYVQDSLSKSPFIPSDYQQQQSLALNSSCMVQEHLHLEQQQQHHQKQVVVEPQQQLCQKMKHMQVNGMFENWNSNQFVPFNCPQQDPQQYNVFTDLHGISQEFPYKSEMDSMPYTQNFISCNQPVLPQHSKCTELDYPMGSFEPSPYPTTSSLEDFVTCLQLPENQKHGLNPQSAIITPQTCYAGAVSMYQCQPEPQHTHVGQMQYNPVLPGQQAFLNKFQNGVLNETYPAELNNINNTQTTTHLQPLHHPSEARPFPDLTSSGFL
How it was run: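 Read-out: reporter mRNA quantified by RT-PCR with fluorescent primer extension and capillary electrophoresis. Human HepG2 liver cells carried transfected cis-promoter reporter units and were exposed to chemical for 24 h; gain or loss fitted relative to DMSO.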

[5] = ATG_AP_2_CIS: Attagene CIS-FACTORIAL HepG2 Assay for human Activator Protein 2 (AP-2) (AID 2282932); settings: HepG2 AP-2 cis-reporter, Attagene transcription factor profiling; actives raise or lower the signal
How it was run: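 HepG2 cells transiently transfected with cis-element reporter units and exposed for 24 h. Reporter mRNA measured by RT-PCR, FAM labelling, HpaI digestion and capillary electrophoresis. Changes in either direction fitted relative to DMSO.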

[6] = ATG_BRE_CIS: Attagene CIS-FACTORIAL HepG2 Assay for human Bone Morphogenetic Protein (BMP) Response Element (BRE) (AID 2282933); settings: HepG2 BMP response element reporter, Attagene transcription factor profiling; actives raise or lower the signal
How it was run: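 A HepG2 multiplex reporter system measured inducible reporter mRNA 24 h post-dosing. Detection: RT-PCR, 6-FAM primer extension, HpaI digestion, capillary electrophoresis. Activity fitted bidirectionally relative to DMSO.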

[7] = biological target: Transcription factor E2F1 (Homo sapiens) (UniProt Q01094); assay: ATG_E2F_CIS: Attagene CIS-FACTORIAL HepG2 Assay for human E2F Transcription Factor 1 (AID 2282935); settings: HepG2 Attagene cis-reporter, E2F reporter RNA transcripts; actives raise or lower the signal
Transcription factor E2F1 (Homo sapiens), sequence (Q01094 whole entry, looked up): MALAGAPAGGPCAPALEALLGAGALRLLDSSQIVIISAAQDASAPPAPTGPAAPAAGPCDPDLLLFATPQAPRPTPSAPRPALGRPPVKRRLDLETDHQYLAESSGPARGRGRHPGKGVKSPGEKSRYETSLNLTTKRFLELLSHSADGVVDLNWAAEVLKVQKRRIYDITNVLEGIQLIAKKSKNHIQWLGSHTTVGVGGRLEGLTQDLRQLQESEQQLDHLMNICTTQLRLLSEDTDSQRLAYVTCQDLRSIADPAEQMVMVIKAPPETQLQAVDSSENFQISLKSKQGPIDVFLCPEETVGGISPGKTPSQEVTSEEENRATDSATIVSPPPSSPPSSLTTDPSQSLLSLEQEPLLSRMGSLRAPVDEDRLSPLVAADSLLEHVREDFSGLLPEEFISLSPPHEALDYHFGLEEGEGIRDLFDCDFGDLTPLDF
How it was run: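 Endogenous E2F1 activity read through cis-promoter reporter units transfected into HepG2. After 24 h compound treatment, reporter mRNA measured by RT-PCR, HpaI digestion and capillary electrophoresis. Bidirectional fit versus DMSO.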

[8] = ATG_E_Box_CIS: Attagene CIS-FACTORIAL HepG2 Assay for human Enhancer Box (E-box) (AID 2282936); settings: HepG2 E-box cis-reporter transcription, actives raise or lower the signal
How it was run: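 HepG2 cells transiently transfected with multiplexed cis-element reporter units, dosed 24 h; reporter mRNA quantified by RT-PCR, 6-FAM labelling, HpaI digestion and capillary electrophoresis. E-box (USF1) signal fitted bidirectionally vs DMSO.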

[9] = ATG_M_61_CIS: Attagene CIS-FACTORIAL HepG2 Assay for M61 Transcription Factor (Internal Marker) (AID 2282937); settings: HepG2 Attagene CIS-FACTORIAL M61 internal marker reporter; actives raise or lower the signal
How it was run: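 Background-control endpoint: HepG2 cells with cis-regulated reporter constructs, 24 h exposure, reporter mRNA detected via fluorescent primer extension and capillary electrophoresis; values from bidirectional fitting with DMSO baseline.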

[10] = ATG_EGR_CIS: Attagene CIS-FACTORIAL HepG2 Assay for human Early Growth Response 1 (EGR1) (AID 2282938); settings: HepG2 Attagene CIS-FACTORIAL EGR reporter mRNA; actives raise or lower the signal
How it was run: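 Endpoint derived by bidirectional fitting versus DMSO vehicle. Method: cis-promoter reporter units transfected into HepG2, 24 h dosing, RNA isolation, RT-PCR with 6-FAM primer extension and HpaI digestion, then capillary electrophoresis fluorescence detection.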

[11] = ATG_M_19_CIS: Attagene CIS-FACTORIAL HepG2 Assay for M19 Transcription Factor (Internal Marker) (AID 2282939); settings: HepG2 Attagene CIS-FACTORIAL M19 internal marker reporter; actives raise or lower the signal
How it was run: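 Chemical-treated HepG2 (24 h) with MRTU constructs; reporter transcripts detected by fluorescent RT-PCR fragment analysis on capillary electrophoresis. Internal background marker, DMSO as baseline.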

[12] = ATG_ERE_CIS: Attagene CIS-FACTORIAL HepG2 Assay for Estrogen Response Element (ERE) (AID 2282940); settings: HepG2 ERE cis-reporter, Attagene RNA transcript; actives raise or lower the signal
How it was run: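 Human liver cells (HepG2) bearing transiently transfected, promoter-regulated reporter units were exposed 24 h. Reporter mRNA induction was detected by capillary electrophoresis of labelled RT-PCR products and fitted bidirectionally to DMSO.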

[13] = ATG_Ets_CIS: Attagene CIS-FACTORIAL HepG2 Assay for human Erythroblast Transformation Specific (ETS) (AID 2282941); settings: HepG2 ETS cis-reporter transcription, actives raise or lower the signal
How it was run: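 Human HepG2 hepatoma cells were transiently transfected with promoter-driven reporter constructs and treated for 24 hours. Reporter transcripts were quantified by RT-PCR with fluorescent primer extension; bidirectional curve fitting used DMSO as reference.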

[14] = biological target: Hepatocyte nuclear factor 3-beta (Homo sapiens) (UniProt Q9Y261); assay: ATG_FoxA2_CIS: Attagene CIS-FACTORIAL HepG2 Assay for human Forkhead box A2 (FOXA2) (AID 2282942); settings: HepG2 cis-reporter transcription factor activity, 24 h; actives raise or lower the signal
Hepatocyte nuclear factor 3-beta (Homo sapiens), sequence (Q9Y261 whole entry, looked up): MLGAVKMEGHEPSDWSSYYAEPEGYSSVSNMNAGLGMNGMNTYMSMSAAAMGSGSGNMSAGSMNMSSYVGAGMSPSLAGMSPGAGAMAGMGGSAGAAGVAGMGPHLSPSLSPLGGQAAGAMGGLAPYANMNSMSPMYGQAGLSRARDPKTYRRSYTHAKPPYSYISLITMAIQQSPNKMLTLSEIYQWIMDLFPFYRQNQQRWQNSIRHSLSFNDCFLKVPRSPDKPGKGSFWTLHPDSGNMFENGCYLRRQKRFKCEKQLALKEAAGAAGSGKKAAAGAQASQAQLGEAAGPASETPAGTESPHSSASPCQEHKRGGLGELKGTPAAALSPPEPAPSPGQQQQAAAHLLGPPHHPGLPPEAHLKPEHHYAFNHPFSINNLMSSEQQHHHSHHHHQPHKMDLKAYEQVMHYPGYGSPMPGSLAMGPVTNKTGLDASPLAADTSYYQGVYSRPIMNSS
How it was run: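 Measured: reporter mRNA induction or loss in HepG2 transiently carrying multiple cis-regulated reporter units, 24 h after dosing. Quantified by RT-PCR plus capillary electrophoresis, normalised to DMSO.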

[15] = ATG_FoxO_CIS: Attagene CIS-FACTORIAL HepG2 Assay for human Forkhead box O (FoxO) (AID 2282943); settings: HepG2 Attagene cis-reporter, FoxO element, mRNA; actives raise or lower the signal
How it was run: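 Read-out: fluorescence of 6-FAM-labelled reporter cDNA fragments resolved by capillary electrophoresis. Transiently transfected HepG2 cells were dosed for 24 h; activity fitted in both directions relative to DMSO controls.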

[16] = ATG_GATA_CIS: Attagene CIS-FACTORIAL HepG2 Assay for human GATA Binding Protein (AID 2282944); settings: HepG2 GATA cis-element reporter, Attagene multiplex mRNA; actives raise or lower the signal
How it was run: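 Transfected cis-reporter HepG2 cells were treated with chemicals for 24 hours. Total RNA was then converted to cDNA, amplified with reporter-specific primers and analysed by fluorescent capillary electrophoresis, using DMSO-treated wells as baseline.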

[17] = ATG_AP_1_CIS: Attagene CIS-FACTORIAL HepG2 Assay for human Activator Protein 1 (AP-1) (AID 2282931); settings: HepG2 Attagene cis-factorial AP-1 reporter mRNA; actives raise or lower the signal
How it was run: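 Cis-regulated reporter units transiently expressed in HepG2 report endogenous transcription-factor activity. Signal: reporter mRNA at 24 h, via RT-PCR and fluorescent capillary electrophoresis. Endpoint derived by bidirectional fitting, DMSO as negative control.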

[18] = biological target: Retinoic acid receptor alpha (Homo sapiens) (UniProt P10276); assay: ATG_DR5_RAR_CIS: Attagene CIS-FACTORIAL HepG2 Assay for human Retinoic Acid Receptor Alpha (RARE), DR5 submotif (AID 2282934); settings: HepG2 Attagene cis-factorial RARE DR5 reporter, mRNA; actives raise or lower the signal
Retinoic acid receptor alpha (Homo sapiens), sequence (P10276 whole entry, looked up): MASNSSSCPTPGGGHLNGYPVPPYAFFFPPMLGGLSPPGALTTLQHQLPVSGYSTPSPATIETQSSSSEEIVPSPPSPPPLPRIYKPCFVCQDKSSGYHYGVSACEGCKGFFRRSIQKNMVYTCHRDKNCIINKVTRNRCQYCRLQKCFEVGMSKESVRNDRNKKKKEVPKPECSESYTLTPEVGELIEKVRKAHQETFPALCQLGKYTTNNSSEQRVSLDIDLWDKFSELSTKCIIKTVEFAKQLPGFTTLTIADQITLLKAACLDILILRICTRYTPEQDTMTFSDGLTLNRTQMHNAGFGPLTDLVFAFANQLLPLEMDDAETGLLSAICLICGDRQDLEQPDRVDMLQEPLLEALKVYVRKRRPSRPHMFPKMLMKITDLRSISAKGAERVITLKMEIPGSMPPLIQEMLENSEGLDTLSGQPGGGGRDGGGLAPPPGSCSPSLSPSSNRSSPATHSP
How it was run: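 Read-out: DR5-driven reporter transcript measured by RT-PCR, 6-FAM primer extension, HpaI digest and capillary electrophoresis. Human HepG2 liver cells carry transiently transfected cis-element reporter constructs; dosing lasts 24 h. Gain or loss of signal fitted against DMSO baseline.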

[19] = biological target: CCAAT/enhancer-binding protein beta (Homo sapiens) (UniProt P17676); assay: ATG_C_EBP_CIS: Attagene CIS-FACTORIAL HepG2 Assay for human CCAAT/Enhancer Binding Protein (C/EBP) beta (AID 2282927); settings: HepG2 Attagene cis-factorial transcription factor reporter; actives raise or lower the signal
CCAAT/enhancer-binding protein beta (Homo sapiens), sequence (P17676 whole entry, looked up): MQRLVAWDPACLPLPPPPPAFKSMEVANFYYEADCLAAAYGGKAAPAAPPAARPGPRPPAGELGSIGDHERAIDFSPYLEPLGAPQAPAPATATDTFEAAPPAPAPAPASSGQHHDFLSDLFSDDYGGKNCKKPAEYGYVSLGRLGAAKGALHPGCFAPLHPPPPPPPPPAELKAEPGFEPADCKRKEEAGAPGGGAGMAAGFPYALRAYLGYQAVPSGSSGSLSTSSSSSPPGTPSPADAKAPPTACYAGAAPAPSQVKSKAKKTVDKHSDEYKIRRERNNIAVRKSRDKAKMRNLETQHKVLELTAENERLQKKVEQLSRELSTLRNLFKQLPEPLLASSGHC
How it was run: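 Transiently transfected HepG2 (MRTU library, endogenous TF-driven promoters); 24 h dosing; total RNA → oligo(dT) RT → PCR → 6-FAM primer extension → HpaI digest → CE; fit bidirectionally vs DMSO.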

Measured: AC50

Cc1cc(C)c(O)c(C(C)(C)C)c1
inactive: [1] | [3] | [4] | [5] | [6] | [7] | [8] | [9] | [10] | [11] | [12] | [13] | [14] | [15] | [16]
active: [2] 100 µM

OCC(F)(F)C(F)(F)C(F)(F)C(F)(F)C(F)(F)C(F)(F)CO
active: [12] 0.0909 µM
inactive: [1] | [2] | [3] | [4] | [17] | [5] | [6] | [18] | [7] | [8] | [9] | [10] | [11] | [13] | [14] | [15] | [16]

CC(=O)CCC(C)C
inactive: [1] | [19] | [2] | [3] | [4] | [17] | [5] | [18] | [7] | [8] | [9] | [10] | [11] | [12] | [13] | [15] | [16]

C[Si](C)O[Si](C)C
inactive: [1] | [19] | [2] | [3] | [4] | [5] | [6] | [18] | [7] | [8] | [9] | [10] | [11] | [12] | [13] | [15] | [16]

O=C=Nc1cccc2c(N=C=O)cccc12
inactive: [1] | [19] | [2] | [3] | [17] | [5] | [6] | [7] | [8] | [9] | [10] | [11] | [12] | [13] | [15] | [16]
active: [4] 4.73 µM

Cc1ccc(S(=O)(=O)C(I)I)cc1
inactive: [19] | [2] | [3] | [6] | [7] | [9] | [10] | [11] | [12]
active: [1] 8.93 µM | [4] 27.5 µM | [17] 51.7 µM | [5] 13.1 µM | [8] 24.3 µM | [13] 8.59 µM | [14] 43.7 µM | [15] 5.14 µM | [16] 8.85 µM

CCCCCCCC/C=C\CCCCCCCC(=O)N(C)CC(=O)O
inactive: [1] | [19] | [2] | [3] | [4] | [17] | [5] | [6] | [18] | [7] | [8] | [9] | [10] | [11] | [12] | [13] | [14] | [15] | [16]

FC(F)(F)C(F)(F)C(F)(F)C(F)(F)C(F)(F)C(F)(F)CC[Si](Cl)(Cl)Cl
inactive: [1] | [19] | [2] | [3] | [4] | [17] | [5] | [6] | [18] | [7] | [8] | [9] | [10] | [11] | [12] | [13] | [15] | [16]

CC(C)(C)c1cc(CCC(=O)NCCCCCCNC(=O)CCc2cc(C(C)(C)C)c(O)c(C(C)(C)C)c2)cc(C(C)(C)C)c1O
inactive: [1] | [19] | [2] | [3] | [4] | [5] | [6] | [7] | [8] | [9] | [10] | [11] | [12] | [13] | [14] | [15] | [16]

C[Si](Cl)(Cl)CCC(F)(F)C(F)(F)C(F)(F)C(F)(F)C(F)(F)C(F)(F)F
inactive: [1] | [19] | [2] | [3] | [4] | [17] | [5] | [6] | [7] | [8] | [9] | [10] | [11] | [12] | [13] | [14] | [15] | [16]

C=CC(=O)OCC(F)(F)C(F)(F)C(F)(F)COC(=O)C=C
inactive: [1] | [4] | [17] | [5] | [7] | [9] | [11] | [12] | [13] | [15] | [16]
active: [2] 31.6 µM | [3] 31.7 µM | [8] 78.6 µM | [10] 42.4 µM

CCC/C=C/CO
inactive: [1] | [19] | [2] | [3] | [4] | [5] | [6] | [18] | [7] | [8] | [9] | [10] | [11] | [12] | [13] | [14] | [15] | [16]

CCOC(OCC)OCC
active: [4] 31.6 µM
inactive: [1] | [19] | [2] | [3] | [17] | [5] | [6] | [18] | [7] | [8] | [9] | [10] | [11] | [12] | [13] | [14] | [15] | [16]

COc1ccccc1C=O
inactive: [1] | [19] | [2] | [3] | [4] | [17] | [5] | [18] | [7] | [8] | [9] | [10] | [11] | [12] | [13] | [15] | [16]

CC(C)(C)c1cc(Cc2cc(C(C)(C)C)c(O)c(C(C)(C)C)c2)cc(C(C)(C)C)c1O
inactive: [1] | [19] | [2] | [3] | [4] | [5] | [6] | [18] | [7] | [8] | [9] | [10] | [11] | [12] | [13] | [14] | [15] | [16]
